We go through 25 molecules from PubChem BioAssay (NCATS).

One test deals with CAOV3. The experiment in a line: Primary qHTS to identify gynecologic anti-cancer compounds using libraries of approved drugs and bioactive compounds (AID 1345084). Further: nearly all actives have a fitted effect of over 55% in size. The following applies: Gynecologic cancer cell panel viability, ATPlite luminescence, 48 h; series mostly up to 57.5 µM. In outline:
(§1)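 Five-concentration response, 48 h; readout is ATP-driven luciferase luminescence.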

In a further test the test system is HeLa. The test is described as above. To be noted: Gynecologic cancer cell panel viability, ATPlite luminescence, 48 h; series mostly up to 57.5 µM. In outline: as §1
For a further test, the system named is JEG-3. Described as above. The following applies: Gynecologic cancer cell panel viability, ATPlite luminescence, 48 h; series mostly up to 57.5 µM. In outline:
as §1

A further test relates to OV90. Described as above. The following applies: Gynecologic cancer cell panel viability, ATPlite luminescence, 48 h; series mostly up to 57.5 µM. The essentials:
as §1

The test system of another test is Tov112D. The test is described as above. To be noted: Gynecologic cancer cell panel viability, ATPlite luminescence, 48 h; series mostly up to 57.5 µM. The essentials:
as §1

For another test, the system named is CASKI. Described as above. The following applies: Gynecologic cancer cell panel viability, ATPlite luminescence, 48 h; series mostly up to 57.5 µM. In outline: as §1
The subject of a further test is PA-1. The description is as above. To be noted: Gynecologic cancer cell panel viability, ATPlite luminescence, 48 h; series mostly up to 57.5 µM. In outline:
as §1

In a further test the test system is Tov-21-G. The test is described as above. To be noted: Gynecologic cancer cell panel viability, ATPlite luminescence, 48 h; series mostly up to 57.5 µM. The essentials:
as §1

A further test relates to SKOV3. The description is as above. The following applies: Gynecologic cancer cell panel viability, ATPlite luminescence, 48 h; series mostly up to 57.5 µM. In outline:
as §1

Test [1] can be described thus: qHTS assay to identify inhibitors of the type 1 interferon - major histocompatibility complex class I in skeletal muscle: Counter screen cell viability and HiBit confirmation (AID 1347412). On all read-outs here: nearly all actives have a fitted effect of over 60% in size. To be noted: iHSKM muscle cells + IFN-b, HiBiT or CellTiter-Glo, 24 h; for activity change, negative = inhibition: Viability, at 45.9 µM (top of the series); for Potency: HiBiT. The essentials: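 Myoblasts (C25cl48, HLA-B HiBiT) seeded in medium without dexamethasone, IFN-b 4 ng/ml added except unstimulated columns; 1 hr later compounds pinned (12-pt 1:3, top 46 uM final). Incubated 24 hrs, lysed 10 min, luminescence measured.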

The subject of a further test is Hek293T. The test can be described thus: Primary qHTS to identify gynecologic anti-cancer compounds using libraries of approved drugs and bioactive compounds (AID 1345084). Further: nearly all actives have a fitted effect of over 55% in size. To be noted: Gynecologic cancer cell panel viability, ATPlite luminescence, 48 h, control line for the selectivity index; series mostly up to 57.5 µM. The essentials: as §1
The next test deals with Es-2. The test is described as above. To be noted: Gynecologic cancer cell panel viability, ATPlite luminescence, 48 h; series mostly up to 57.5 µM. The essentials: as §1

Structures are written as SMILES. Inconclusive results are not listed. Values without a mark were called inactive. Active and inactive are the calls of the source. The call rests on the fitted dose curve; in most records, active means well fitted curve in the direction sought with a large enough effect; inconclusive means small, poorly fitted or top-dose-only effect, or another doubt; inactive means no such curve, though single readings can be large; an effect the other way counts as inactive or inconclusive.
On the % scale 0 is the no-effect control and ±100 the full control effect; potency means the concentration at half of the fitted maximal effect.

Turning to `C=C(C)C(=O)OC1CC2(C)OC(=CC2=O)C(=C)CC2OC(=O)C(COC)C12` (configuration not stated), the Potency result with CAOV3, in the test on HeLa, in the test with JEG-3, in the test on OV90 and with Tov112D was “inactive” in each case.
On to `CNC(=O)c1ccccc1Nc1nc(Nc2ccc3c(c2OC)CCC[C@@H](N2CCN(CCO)CC2)C3)ncc1Cl`, for which the Potency in the test on CASKI was 12.6 µM (active); in the test with OV90, 7.94 µM (active); in the test with PA-1, 10 µM (active); in the test with Tov-21-G, 10 µM (active).
Consider `Cn1cncc1C(N)(c1ccc(Cl)cc1)c1ccc2c(c1)c(-c1cccc(Cl)c1)cc(=O)n2C` (configuration not stated), for which the Potency entry in the test on CASKI, in the test on HeLa and in the test with SKOV3 was “inactive” in each case. Moreover, the activity change, negative = inhibition in [1] is -22.3%.
In the case of `CO[C@@H](C)Cn1c(=O)n(C)c2cnc3ccc(-c4cncc(C(C)(C)O)c4)cc3c21`, the Potency in the test on CASKI is 5.01 µM (active); in the test with HeLa it was 6.31 µM (active); in the test on Hek293T, 0.562 µM (active); in the test with JEG-3 it was 31.6 µM (active); in the test with PA-1, 0.891 µM (active).
As for `NC(=O)c1cccc2cn(-c3ccc(C4CCCNC4)cc3)nc12` (configuration not stated), the Potency result with CASKI, with HeLa, in the test on Hek293T, in the test on JEG-3, with OV90 and with SKOV3 was “inactive” throughout. The Potency entry in the test with Tov-21-G is “inactive”.
`CO[C@H]1/C=C/[C@@](C)(O)/C=C/C(=O)O[C@H](C)[C@@H](C)CC/C=C/1C`: the Potency with CASKI is 11.2 µM (active); in the test with SKOV3 it was 12.6 µM (active); in the test with Tov-21-G it was 10 µM (active).
Regarding `C#CC[C@H](c1nc2cc(Cl)ccc2c(=O)n1Nc1ccccc1)N(CCCN)C(=O)c1cccc(Cl)c1F`, the Potency is 7.94 µM (active) with Es-2, 3.16 µM (active) in the test with HeLa, 14.1 µM (active) with Hek293T and 0.355 µM (active) with Tov112D. The Potency result with OV90 is “inactive”.
`Cc1cc(O)c(-c2ccc([C@@H](C)CN(C)C)cc2)c2c1[nH]c(=O)c1sccc12`: the Potency with CASKI is 0.251 µM (active); in the test on Es-2, 0.282 µM (active); in the test on HeLa, 0.447 µM (active); with Hek293T, 0.158 µM (active); with PA-1, 0.282 µM (active); in the test on Tov-21-G, 0.316 µM (active). In addition, the values for the Potency (with Tov112D; in test [1]) were 0.282 µM (active) and 0.0787 µM (active), respectively. Moreover, the activity change, negative = inhibition in test [1] was -2.3%.
For `COc1cc2ncnc(Nc3cccc(O)c3)c2cc1OC`, the Potency entry with Es-2, in the test with HeLa, in the test with Hek293T, with JEG-3 and in the test on Tov112D was “inactive” in each case. Also, in the test on Tov-21-G, the Potency was 15.8 µM (active).
As for `CCCNc1ccc2ncc(-c3ccc4[nH]ncc4c3)n2n1`, the Potency was 8.91 µM (active) in the test with CASKI; 4.47 µM (active) with HeLa; 2 µM (active) with Hek293T; 2.82 µM (active) with PA-1; 3.16 µM (active) in the test on Tov-21-G; 3.55 µM (active) in the test on Tov112D.
Consider `CC(Oc1ccc2[nH]nc(/C=C/c3cnn(CCO)c3)c2c1)c1c(Cl)cncc1Cl` (configuration not stated), for which the Potency in the test with Es-2 was 20 µM (active); with HeLa it was 1.58 µM (active); with Hek293T, 10 µM (active); in the test with PA-1, 6.31 µM (active); with Tov-21-G it was 3.55 µM (active).
Turning to `CNC(=O)c1ccccc1Nc1nc(Nc2ccc(N3CCNCC3)cc2)ncc1Cl`, the Potency is 0.355 µM (active) in the test with CASKI; 2.24 µM (active) with Es-2; 0.0398 µM (active) in the test on HeLa; 0.631 µM (active) in the test with Hek293T; 0.316 µM (active) in the test with PA-1; 0.355 µM (active) in the test on Tov-21-G.
For the molecule `COc1ccc(-c2ccc3c(N4CCOCC4)nc(N4CC(C)OC(C)C4)nc3n2)cc1CO` (configuration not stated), the Potency was 1.12 µM (active) with CASKI; 1.58 µM (active) with Hek293T; 2.82 µM (active) with OV90; 2.51 µM (active) in the test with PA-1; 0.794 µM (active) in the test with SKOV3; 1.26 µM (active) in the test on Tov-21-G. Moreover, the Potency entry in the test with JEG-3 is “inactive”.
As to `C[C@@H]1C[C@H]2O[C@@H]2/C=C\C=C\C(=O)Cc2c(Cl)c(O)cc(O)c2C(=O)O1`, the activity change, negative = cytotoxicity in the test with CASKI is -0.527% [at 11.6 µM]; in the test on Tov112D it was -26.2% [at 11.6 µM].
On to `COc1cc2c(cc1OC)-c1[nH]nc(Nc3cccc(F)c3)c1C2`, for which the Potency in the test with CASKI was 0.891 µM (active); in the test with Es-2, 1.41 µM (active); in the test on HeLa, 0.562 µM (active); with PA-1, 0.316 µM (active); in the test with Tov-21-G, 2.24 µM (active); with Tov112D, 0.282 µM (active).
With `COc1cccc(Nc2ncnn3ccc(CN4CC[C@@H](N)[C@H](O)C4)c23)c1`, the Potency result in the test on CASKI, in the test on Es-2, in the test on HeLa and in the test with JEG-3 was “inactive” throughout. Also, the Potency in the test on Tov-21-G was 5.62 µM (active); in test [1] it was 6.25 µM (active).
Take `O=C(Nc1nc2ccccc2n1CCc1ccccc1)c1ccccc1`: the Potency result with CASKI and in the test on HeLa was “inactive” in each case. In addition, the Potency with PA-1 is 31.6 µM (active).
For `Nc1ccc(-c2cccc3c(=O)cc(N4CCOCC4)oc23)cc1`, the Potency with CASKI is 12.6 µM (active); in the test with OV90 it was 11.2 µM (active). Besides, the Potency result in the test on JEG-3 was “inactive”.
In the case of `C=C(C)C(=O)O[C@H]1CC2=CC(C/C(C)=C\[C@H]3OC(=O)C(=C)[C@H]13)OC2=O` (some centres not stated), the Potency result with CASKI, in the test with HeLa, with JEG-3, with OV90, in the test with SKOV3 and with Tov112D was “inactive” each time.
As for `CC(C)[C@@](C)(O)[C@@H]1CN(c2nc(-c3[nH]nc4ncccc34)c(F)cc2Cl)CCN1`, the Potency result with CASKI, in the test on Es-2, with HeLa, in the test on Hek293T, with OV90 and in the test on Tov112D was “inactive” in each case. Further, in the test on JEG-3, the Potency is 25.1 µM (active).
Regarding `N#CC(c1ccnc(OCc2ccc(CN3CCOCC3)cc2)n1)c1nc2ccccc2s1` (configuration not stated), the Potency entry with Es-2, with HeLa, with PA-1 and in the test on Tov112D was “inactive” each time. Further, the Potency in the test on JEG-3 is 10 µM (active); with OV90, 7.94 µM (active); in the test on SKOV3, 7.94 µM (active).
Regarding `CS(=O)(=O)N1CCC(NC(=O)c2[nH]ncc2NC(=O)c2c(Cl)cccc2Cl)CC1`, the Potency with CASKI was 7.94 µM (active); in the test on Es-2, 4.47 µM (active); in the test with HeLa, 10 µM (active); in the test with Hek293T, 5.01 µM (active); in the test with PA-1, 3.98 µM (active); with Tov112D, 8.91 µM (active). The Potency in test [1] was 1.98 µM (active). For the same molecule, the Potency result in the test with JEG-3 is “inactive”. Moreover, in [1], the activity change, negative = inhibition is 12.3%.
In the case of `COc1ncc(Nc2ncc([C@H](C)N3CCN(S(C)(=O)=O)CC3)cc2-c2nc(C)nc(N)n2)cc1F`, the Potency in the test on CASKI was 1 µM (active); in the test on Hek293T, 0.794 µM (active); in the test with SKOV3, 2.82 µM (active). For the same molecule, the Potency result with Es-2, in the test with OV90 and in the test on Tov112D was “inactive” throughout.
As for `CN(C)c1nc(NC2CCC(NC(=O)c3ccc(F)c(F)c3)CC2)nc2ccccc12` (configuration not stated), in the test on CASKI, the Potency entry was “inactive”. Also, the values for the Potency in the test on Hek293T, with OV90 and with PA-1 were 28.2 µM (active), 11.2 µM (active) and 14.1 µM (active), respectively.
In the case of `O=S(=O)(c1ccccc1)c1cnc2c(N3CCNCC3)cccc2c1`, the Potency entry in the test on CASKI, in the test with Es-2, in the test on HeLa, with Hek293T, in the test on PA-1 and in the test on Tov-21-G was “inactive” throughout.
